From PubChem BioAssay AID686978 (National Center for Advancing Translational Sciences (NCATS), 2013)
Out of some 420,000 compounds screened, about 64,000 (15%) were called active. About 27% were inconclusive and are not listed. Calls follow the shape of the dose curve; as a rule, active = well fitted inhibition curve with a large enough effect; inconclusive = small, poorly fitted or top-dose-only effect; inactive = flat fitted curve, though single readings scatter. A selection follows. A call without a number means that no potency is given here.

Experiment: qHTS for Inhibitors of human tyrosyl-DNA phosphodiesterase 1 (TDP1): qHTS in cells in absence of CPT; also: nearly all actives have a fitted effect of over 55% in size
Conditions: DT40 Tdp1-/- hTDP1 cells, no CPT, ATP luminescence, 48 h; activity change, negative = growth inhibition: at 46.2 µM (top of the series)
Outline: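 Stably hTDP1-transfected Tdp1-null chicken DT40 cells were treated with library compounds minus camptothecin and grown for at least 48 hr at 37 °C, after which cellular ATP was quantified by luminescence.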
Potency is read from the fitted curve at half-maximal effect.

Row | SMILES | Potency
1 | COc1cccc(NC(=O)Cn2c3ccc(F)cc3c3nc4n(c(=O)c32)CCS4)c1 | inactive
2 | CCNC(=S)N(CCN(CC)CC)Cc1cc2cc3c(cc2[nH]c1=O)OCO3 | inactive
3 | O=C(O)c1n[nH]nc1-c1ccccc1 | inactive
4 | Cc1ccc(SCC(=O)N2CCN(c3ccc(F)cc3)CC2)cc1 | inactive
5 | Nc1nc(Sc2ncccc2[N+](=O)[O-])n[nH]1 | inactive
6 | CCCCCc1ccc(-c2ccc(OCC)cc2)nc1 | inactive
7 | CCCCN1C(=O)/C(=C/C=C2/C=Cc3ccccc3N2CC)SC1=S | 8.2 µM (active)
8 | CC1CCCC(N2CCN(C(=O)c3ccc(F)cc3)CC2)C1 (stereo not drawn) | inactive
9 | COCCN(C(=O)C(C)N1C(=O)c2ccccc2C1=O)c1c(N)n(CC(C)C)c(=O)[nH]c1=O (stereo not drawn) | inactive
10 | CCOc1ccc(NC(=O)CC2C(=O)N(c3ccccc3)C(=O)N2CCOC)cc1 (stereo not drawn) | inactive
11 | Cc1cc(C)cc(NC(=O)C2CCN(c3nc(C)cc(C)n3)CC2)c1 | inactive
12 | CC(=O)Nc1ccc(NC(=O)CN2CCCC(C)C2)c(Cl)c1 (stereo not drawn) | inactive
13 | Cc1cccc(C(=O)N2CCC(c3nc4ccccc4s3)CC2)c1 | inactive
14 | CCOc1ccc(NC(=O)CN(C)C(=O)c2cccc(S(=O)(=O)N3CCCC3)c2)cc1OCC | inactive
15 | O=C(CC(NCc1cccnc1)C(=O)O)Nc1ccc(O)cc1 (stereo not drawn) | inactive
16 | NS(=O)(=O)c1ccc2nc(NC(=O)COc3ccccc3)sc2c1 | inactive
17 | O=C(NCCOc1ccccc1Cl)C(=O)Nc1ccccc1 | 18.4 µM (active)
18 | Cc1ccc(-c2cn3cc(C)ccc3n2)cc1 | inactive
19 | S=c1[nH]nc(Nc2ccccc2)s1 | inactive
20 | Cc1ccc(C(=O)Nc2cccc3ncccc23)cc1[N+](=O)[O-] | inactive
21 | O=C(COC(=O)c1cncc(Br)c1)Nc1ccc(S(=O)(=O)N2CCOCC2)cc1 | inactive
22 | O=C(C1CCCO1)N1CCN(S(=O)(=O)c2ccc(Br)cc2)CC1 (stereo not drawn) | inactive
23 | C=CCOc1ccc(/C=C/C(=O)OC(C)C(=O)Nc2ccc(NC(C)=O)cc2)cc1 (stereo not drawn) | inactive
24 | O=C(CNCc1ccco1)Nc1cc(S(=O)(=O)N2CCOCC2)ccc1N1CCCC1 | inactive
25 | Cc1ccc(CC2CC(=O)N(c3nc(C)cc(C)n3)C2=O)cc1 (stereo not drawn) | inactive
26 | Cc1cc(NS(=O)(=O)c2ccc(NC(=O)C(C)Oc3cccc(C)c3C)cc2)nc(C)n1 (stereo not drawn) | inactive

Row | SMILES | Potency
27 | O=[n+]1c2c(n([O-])c3cc(Br)ccc31)CCC2 | inactive
28 | Cc1c(NC(=O)C(=O)N/N=C/c2cccs2)c(=O)n(-c2ccccc2)n1C | inactive
29 | CCCCSc1nnc2c(n1)OC=Nc1ccccc1-2 | inactive
30 | COc1cccc2c1OCC(CN1CCN(C3CCCCC3)C(CCO)C1)=C2 (stereo not drawn) | inactive
31 | COc1ccc(CCNC(=O)c2ccc3c(c2)nc(C)n3-c2ccc(Br)cc2)cc1OC | 20.6 µM (active)
32 | Nc1ccccc1SC(C[N+](=O)[O-])c1ccccc1 (stereo not drawn) | 2.31 µM (active)
33 | COc1ccc(NC(=O)CCCC(=O)c2ccccc2)cc1 | inactive
34 | CCOc1ccc(NC(=O)CC(Cc2ccc(Cl)cc2)C(=O)O)cc1 (stereo not drawn) | inactive
35 | O=C(Nc1ccc(NC(=O)c2ccc3c(c2)OCO3)cc1)c1cccc(Cl)c1 | inactive
36 | CC(C(=O)N(C)CC(=O)Nc1ccccc1C(F)(F)F)N1C(=O)c2ccccc2C1=O (stereo not drawn) | inactive
37 | CC(C)n1c(-c2ccncc2)n[nH]c1=S | inactive
38 | COc1ccc(C(=O)NNC(=S)NC(=O)c2ccccc2)cc1 | 16.4 µM (active)
39 | N#CCSc1nc(-c2ccccc2)nc2ccc(F)cc12 | inactive
40 | Clc1cc(-c2ccc(/C=N/n3cnnc3)o2)ccc1Br | inactive
41 | COc1ccc(OC)c(CNC(=O)CCc2nc(-c3cccs3)no2)c1 | inactive
42 | O=C1CCCC(O)=C1N=Nc1ccc(S(=O)(=O)N2CCOCC2)cc1 | inactive
43 | COc1ccc(C(=O)Nc2nc(-c3ccc(OC)cc3)c(-c3ccc([N+](=O)[O-])cc3)s2)cc1 | 9.2 µM (active)
44 | COc1ccc2oc(=O)c(C(=O)N3CCCc4ccccc43)cc2c1 | inactive
45 | COC1C[C@@H](O[C@@H]2C(C)C(=O)OC(C)C(C)C(O)C(C)C(=O)[C@@]3(CO3)CC(C)C(OC3OC(C)CC(N(C)C)C3O)C2C)OC(C)[C@@H]1O (stereo partly drawn) | inactive
46 | CC(=NNC(=S)N1CCCCCC1)c1ccccn1 | 0.0164 µM (active)
47 | COc1cccc(NC(=O)C(C)Oc2ccccc2)c1 (stereo not drawn) | inactive
48 | CCc1ccccc1NS(=O)(=O)c1ccc2nc(-c3ccccc3)[nH]c2c1 | 9.2 µM (active)
49 | Cc1cc(F)ccc1N1CCC(N2CCN(C)C(CCO)C2)CC1 (stereo not drawn) | inactive
50 | COc1cccc(NC(=O)CC(c2ccc(OC(C)C)cc2)c2ccccc2OC)c1 (stereo not drawn) | 11.6 µM (active)
51 | CC(C)(C)CN1C(=O)C(=O)NC[C@H]1Cc1cccc2ccccc12 | inactive
52 | O=C(Cn1ccc2cc(S(=O)(=O)N3CCCC3)ccc21)NCc1ccccc1 | 9.2 µM (active)

Row | SMILES | Potency
53 | CSc1nc2sc3c(c2c(=O)[nH]1)CCc1ccccc1-3 | inactive
54 | CN(C)c1ccc(CN2CCOc3ccc(CN4CCC(O)(c5cccnc5)CC4)cc3C2)cc1 | 16.4 µM (active)
55 | COC(=O)c1ccc(NC(=O)C23CC4CC(C2)CC(n2cnc(Cl)n2)(C4)C3)cc1 | 16.4 µM (active)
56 | CCOc1ccccc1CNS(=O)(=O)c1cc(-c2cc(C)no2)ccc1C | inactive
57 | CCOC(=O)N1CCC(NC(=O)C(C)n2c3ccccc3c3cnn(C)c(=O)c32)CC1 (stereo not drawn) | inactive
58 | COC(=O)Nc1ccc(S(=O)(=O)N(C)CC(F)(F)C(F)F)cc1 | inactive
59 | Cn1c(NN)nc2sc3c(c2c1=O)CCC3 | 29.1 µM (active)
60 | NS(=O)(=O)c1ccc(NC(=O)COC(=O)c2cc3ccccc3oc2=O)cc1 | inactive
61 | COc1ccc(Nc2nc(-c3ccccc3)cs2)cc1 | inactive
62 | CC(C)/C=N/NC(=O)c1cc(Br)ccc1O | inactive
63 | CCN(CC)S(=O)(=O)c1ccc(NC(=O)c2cccnc2Cl)c(NC(=O)c2cccnc2Cl)c1 | inactive
64 | O=S(=O)(c1cccs1)N1CCc2ccccc2C1 | inactive
65 | CC1(C(=O)NS(=O)(=O)c2cccc(OC(F)F)c2)CCN1C(=O)COc1ccc(Cl)cc1 (stereo not drawn) | inactive
66 | N/C(=N\OC(=O)CCc1ccccc1)c1ccc(Cl)cc1 | inactive
67 | C#CCOCCOCCOCCNc1nc(N2CCN(C(=O)[C@H](C(C)C)n3cc(CCO)nn3)CC2)nc(N2CCN(C(=O)[C@H](C(C)C)n3cc(CCO)nn3)CC2)n1 | inactive
68 | Cc1cccc(OCC(=O)NCCNC(=O)c2cccnc2)c1 | inactive
69 | CCN1CCC2(CC1)N=C(c1ccc(F)cc1)C(=S)N2C(=O)c1ccc(C)cc1 | 5.8 µM (active)
70 | COc1cc(/C=C(/NC(=O)c2ccc(Cl)cc2Cl)C(=O)O)cc(OC)c1OC | inactive
71 | CCOC(=O)c1c(C)oc(C)c(C(=O)OCC)c1=O | inactive
72 | Cc1cccc(Nc2ccccc2C(=O)NCc2ccco2)c1C | 20.6 µM (active)
73 | Cc1cc(C(=O)CC#N)c(C)n1CC(F)(F)F | inactive
74 | COc1ccc(-c2cc(-c3nc(-c4cc(OC)c(OC)c(OC)c4)no3)[nH]n2)c(OC)c1 | 13 µM (active)
75 | COc1ccc(-c2c(C)nn3c(N4CCC(C(=O)NCCC(C)C)CC4)cc(C)nc23)cc1OC | inactive
76 | CCOc1ccc(C(=O)N(Cc2ccc(N(C)C)cc2)C2CCS(=O)(=O)C2)cc1 (stereo not drawn) | inactive
77 | C=CC(C1=CC(=O)C=CC1=O)c1ccc(O)cc1 (stereo not drawn) | 1.84 µM (active)
78 | COc1ccc(-c2cn3c(n2)sc2cc(C(=O)Nc4ccccc4F)ccc23)cc1 | 3.66 µM (active)

Row | SMILES | Potency
79 | CCOC(=O)c1cccnc1NC(=O)c1ccncc1 | inactive
80 | CN1CCN(CCCCOc2cccc3ccccc23)CC1 | 16.4 µM (active)
81 | O=C(CCn1c(=O)c2sccc2n(Cc2ccc(F)cc2)c1=O)NCc1ccc2c(c1)OCO2 | inactive
82 | O=C(COC(=O)CN1C(=O)C2CCCCC2C1=O)Nc1ccc(F)c(F)c1F (stereo not drawn) | inactive
83 | CCOC(=O)c1ccc(S(=O)(=O)N(CCO)Cc2cc3cc(OC)c(OC)cc3[nH]c2=O)cc1 | inactive
84 | CCCCN(C(=O)c1ccc(S(=O)(=O)N2CCOCC2)cc1)C1CCS(=O)(=O)C1 (stereo not drawn) | inactive
85 | O=C1CCc2cc(S(=O)(=O)Nc3ccc(C(F)(F)F)cc3)cc3c2N1CC3 | inactive
86 | CC1(C)OC[C@@H](COC(=O)CCc2ccc(OC[C@@H](O)CNCCNC(=O)N3CCOCC3)cc2)O1 | inactive
87 | Cc1c(NC(=O)C(C)OC(=O)c2ccccc2O)c(=O)n(-c2ccccc2)n1C (stereo not drawn) | inactive
88 | CC(C)C(NC(=O)c1c(F)cccc1F)C(=O)NNC(=O)c1ccccc1 (stereo not drawn) | inactive
89 | CC(C)NC(=O)Nc1cccc2c1O[C@H](CN(C)S(=O)(=O)c1cccs1)[C@@H](C)CN([C@H](C)CO)C2=O | inactive
90 | CCc1nn(CC(=O)N2CCN(c3cccc(C(F)(F)F)c3)CC2)c(=O)c2cc3occc3n12 | inactive
91 | CC(C)N(C(=O)CSc1nnc(NC2CC2)s1)c1ccccc1 | inactive
92 | O=C(NCc1ccco1)c1ccc([N+](=O)[O-])cc1Cl | inactive
93 | Cc1nc(-c2ccc([N+](=O)[O-])cc2)c(-c2ccccc2)o1 | inactive
94 | Cc1cccc(N(Cc2ccccc2)C(=O)c2cc(S(=O)(=O)N3CCOCC3)ccc2F)c1 | 18.4 µM (active)
95 | O=c1[nH]c(CN2CCOCC2)nc2scc(-c3ccccc3)c12 | inactive
96 | O=C(NC(Cc1ccccc1)C(=O)N1CCCC(C(F)(F)F)C1)c1ccccc1 (stereo not drawn) | inactive
97 | O=C(CC(n1cncn1)C(Cl)(Cl)Cl)c1ccc([N+](=O)[O-])cc1 (stereo not drawn) | 14.6 µM (active)
98 | O=C(c1cc(COc2ccc(F)cc2F)on1)N1CCOCC1 | inactive
99 | CC1(C(=O)Nc2ccc3c(c2)OCCO3)CN(S(C)(=O)=O)CC(=O)N1Cc1cccc(F)c1 (stereo not drawn) | inactive
100 | O=c1cc(O)c(-c2cccc(C(F)(F)F)c2)c(Cl)[nH]1 | inactive
101 | Cc1cnc(C)c(-c2cc(F)c3c(c2)CC(CNC(=O)c2cccc(Cn4cccn4)c2)O3)n1 (stereo not drawn) | inactive
102 | O=C(CSc1nc(=O)n(Cc2cccnc2)c2c1CCC2)Nc1ccc(F)cc1F | inactive
103 | O=C(NC(=S)Nc1cccc(-c2ccc(CO)o2)c1)c1cccs1 | 25.9 µM (active)
